# Test results from the supplement of paper PMC8728848.
# The full list was thinned out, with the strongest signals kept by preference.
# What was measured:
# Test in all cases: glycan array binding signal (z-score within array); higher = stronger binding
# Conditions in all cases: glycan notation: IUPAC condensed, linker removed
# [1] = target: Fuc(a1-2)Gal(b1-3)GlcNAc(b1-3)[Gal(b1-4)GlcNAc(b1-6)]Gal(b1-4)Glc
# Procedure, shortened: (§1)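 Arrays were curated from the Consortium for Functional Glycomics database, 3228 in total, and kept only where the protein sequence was available. Binding is expressed as a within-array Z-score. This score was averaged across arrays of the same protein sequence at different concentrations or buffers and across linkers, and negative values can be read as non-binding.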
# [2] = target: Fuc(a1-2)Gal(b1-3)[Fuc(a1-4)]GlcNAc
# Procedure, shortened: as §1
# [3] = target: Fuc(a1-2)Gal(b1-3)[Fuc(a1-4)]GlcNAc(b1-2)Man(a1-3)[Fuc(a1-2)Gal(b1-3)[Fuc(a1-4)]GlcNAc(b1-2)Man(a1-6)]Man(b1-4)GlcNAc(b1-4)[Fuc(a1-6)]GlcNAc(b1-4)[Fuc(a1-6)]GlcNAc
# Procedure, shortened: as §1
# [4] = target: Fuc(a1-2)Gal(b1-4)GlcNAc(b1-3)[Fuc(a1-3)[Gal(b1-4)]GlcNAc(b1-6)]Gal(b1-4)Glc
# Procedure, shortened: as §1
# [5] = target: Fuc(a1-2)Gal(b1-4)[Fuc(a1-3)]GlcNAc(b1-3)Gal(b1-4)[Fuc(a1-3)]GlcNAc(b1-3)Gal(b1-4)[Fuc(a1-3)]GlcNAc
# Procedure, shortened: as §1
# [6] = target: Fuc(a1-2)[Gal(a1-3)]Gal(b1-4)GlcNAc(b1-3)GalNAc
# Procedure, shortened: as §1
# [7] = target: Fuc(a1-3)[Gal(b1-4)]GlcNAc(b1-2)Man(a1-3)[Fuc(a1-3)[Gal(b1-4)]GlcNAc(b1-2)Man(a1-6)]Man(b1-4)GlcNAc(b1-4)GlcNAc
# Procedure, shortened: as §1
# [8] = target: Gal(a1-3)Gal(b1-3)GlcNAc(b1-2)Man
# Procedure, shortened: as §1
# [9] = target: Gal(a1-3)Gal(b1-3)GlcNAc(b1-6)GalNAc
# Procedure, shortened: as §1
# [10] = target: Gal(a1-3)Gal(b1-4)GlcNAc(b1-6)GalNAc
# Procedure, shortened: as §1
# Gal(b1-4)GlcNAc = target: Gal(b1-4)GlcNAc
# Procedure, shortened: as §1
# [11] = target: Gal(b1-4)GlcNAc(b1-2)[Gal(b1-4)GlcNAc(b1-4)]Man(a1-3)[GlcNAc(b1-4)][Gal(b1-4)GlcNAc(b1-2)[Gal(b1-4)GlcNAc(b1-6)]Man(a1-6)]Man(b1-4)GlcNAc(b1-4)GlcNAc
# Procedure, shortened: as §1
# [12] = target: Gal(b1-4)GlcNAc(b1-2)[Gal(b1-4)GlcNAc(b1-6)]Man(a1-6)[GlcNAc(b1-4)][Gal(b1-4)GlcNAc(b1-2)Man(a1-3)]Man(b1-4)GlcNAc(b1-4)GlcNAc
# Procedure, shortened: as §1
# [13] = target: Gal(b1-4)GlcNAc(b1-3)Gal(b1-4)GlcNAc(b1-3)Gal(b1-4)GlcNAc(b1-3)Gal(b1-4)GlcNAc(b1-2)Man(a1-3)[Gal(b1-4)GlcNAc(b1-3)Gal(b1-4)GlcNAc(b1-3)Gal(b1-4)GlcNAc(b1-3)Gal(b1-4)GlcNAc(b1-2)Man(a1-6)]Man(b1-4)GlcNAc(b1-4)[Fuc(a1-6)]GlcNAc
# Procedure, shortened: as §1
# [14] = target: Gal(b1-4)GlcNAc(b1-3)Gal(b1-4)GlcNAc(b1-3)Gal(b1-4)GlcNAc(b1-3)Gal(b1-4)GlcNAc(b1-3)Gal(b1-4)GlcNAc(b1-2)Man(a1-3)[Gal(b1-4)GlcNAc(b1-3)Gal(b1-4)GlcNAc(b1-3)Gal(b1-4)GlcNAc(b1-3)Gal(b1-4)GlcNAc(b1-3)Gal(b1-4)GlcNAc(b1-2)Man(a1-6)]Man(b1-4)GlcNAc(b1-4)[Fuc(a1-6)]GlcNAc
# Procedure, shortened: as §1
# [15] = target: Gal(b1-4)GlcNAc(b1-3)GalNAc
# Procedure, shortened: as §1
# [16] = target: Gal(b1-4)GlcNAc(b1-6)[Gal(b1-3)]GalNAc
# Procedure, shortened: as §1
# Gal3S(b1-4)Glc = target: Gal3S(b1-4)Glc
# Procedure, shortened: as §1
# Gal6S(b1-4)Glc6S = target: Gal6S(b1-4)Glc6S
# Procedure, shortened: as §1
# GalNAc(b1-4)GlcNAc6S = target: GalNAc(b1-4)GlcNAc6S
# Procedure, shortened: as §1
# GlcA(b1-6)Gal = target: GlcA(b1-6)Gal
# Procedure, shortened: as §1
# [17] = target: GlcNAc(a1-4)Gal(b1-4)GlcNAc(b1-3)Gal(b1-4)Glc
# Procedure, shortened: as §1
# [18] = target: GlcNAc(a1-4)Gal(b1-4)GlcNAc(b1-3)Gal(b1-4)GlcNAc(b1-3)Gal(b1-4)GlcNAc
# Procedure, shortened: as §1
# [19] = target: GlcNAc(b1-3)Gal(b1-4)GlcNAc(b1-2)[GlcNAc(b1-3)Gal(b1-4)GlcNAc(b1-6)]Man(a1-6)[GlcNAc(b1-3)Gal(b1-4)GlcNAc(b1-2)Man(a1-3)]Man(b1-4)GlcNAc(b1-4)GlcNAc
# Procedure, shortened: as §1
# [20] = target: GlcNAc(b1-3)Gal(b1-4)GlcNAc(b1-3)Gal(b1-4)GlcNAc(b1-3)Gal(b1-4)GlcNAc(b1-2)[GlcNAc(b1-3)Gal(b1-4)GlcNAc(b1-3)Gal(b1-4)GlcNAc(b1-3)Gal(b1-4)GlcNAc(b1-6)]Man(a1-6)[GlcNAc(b1-3)Gal(b1-4)GlcNAc(b1-3)Gal(b1-4)GlcNAc(b1-3)Gal(b1-4)GlcNAc(b1-2)Man(a1-3)]Man(b1-4)GlcNAc(b1-4)[Fuc(a1-6)]GlcNAc
# Procedure, shortened: as §1
# [21] = target: GlcNAc(b1-3)Gal(b1-4)GlcNAc(b1-3)Gal(b1-4)GlcNAc(b1-3)Gal(b1-4)GlcNAc(b1-3)Gal(b1-4)GlcNAc(b1-2)Man(a1-3)[GlcNAc(b1-3)Gal(b1-4)GlcNAc(b1-3)Gal(b1-4)GlcNAc(b1-3)Gal(b1-4)GlcNAc(b1-3)Gal(b1-4)GlcNAc(b1-2)Man(a1-6)]Man(b1-4)GlcNAc(b1-4)GlcNAc
# Procedure, shortened: as §1
# [22] = target: GlcNAc(b1-3)[GlcNAc(b1-6)]Gal(b1-4)GlcNAc
# Procedure, shortened: as §1
# [23] = target: GlcNAc(b1-4)Gal(b1-4)GlcNAc
# Procedure, shortened: as §1
binder,measurement,setting,value
Pwp2 (Candida glabrata) (protein) MGSSHHHHHHSSGLVPRGSHMASKNPVELNNVCTFPNDYGRIPGFTVLVGRLGLLISASDYKELLRYPGAFLIATQDTMTTSPNFELTGFPFFTGLYGLTVFPLDLLVELRGYFVPPNSGQYTFTLSDSDDAAIIFLGNPSAFPCGDLQNWPKPSEEDITVTDHLFPSRTLYLIEGVAYPMRIAYYNGIGAGRLNAAFIDPSGTRHTNWEGYIWQYDPCSTCTYS,glycan array binding signal (z-score),[1],-0.594
same,glycan array binding signal (z-score),[2],-0.451
same,glycan array binding signal (z-score),[3],6.32
same,glycan array binding signal (z-score),[4],0.384
same,glycan array binding signal (z-score),[5],-0.086
same,glycan array binding signal (z-score),[6],-0.603
same,glycan array binding signal (z-score),[7],2.54
same,glycan array binding signal (z-score),[8],-0.046
same,glycan array binding signal (z-score),[9],-0.526
same,glycan array binding signal (z-score),[10],-0.281
same,glycan array binding signal (z-score),Gal(b1-4)GlcNAc,-0.286
same,glycan array binding signal (z-score),[11],-0.248
same,glycan array binding signal (z-score),[12],-0.569
same,glycan array binding signal (z-score),[13],3.91
same,glycan array binding signal (z-score),[14],1.62
same,glycan array binding signal (z-score),[15],-0.473
same,glycan array binding signal (z-score),[16],1.6
same,glycan array binding signal (z-score),Gal3S(b1-4)Glc,-0.429
same,glycan array binding signal (z-score),Gal6S(b1-4)Glc6S,-0.419
same,glycan array binding signal (z-score),GalNAc(b1-4)GlcNAc6S,-0.448
same,glycan array binding signal (z-score),GlcA(b1-6)Gal,-0.235
same,glycan array binding signal (z-score),[17],-0.466
same,glycan array binding signal (z-score),[18],-0.42
same,glycan array binding signal (z-score),[19],4.24
same,glycan array binding signal (z-score),[20],5.45
same,glycan array binding signal (z-score),[21],-0.549
same,glycan array binding signal (z-score),[22],-0.141
same,glycan array binding signal (z-score),[23],-0.446
